# Screening results deposited in PubChem by Broad Institute.
# The entries come from a sample that favours hits as a whole.
# NSD2 block – inhibitors of human NSD2, primary screen, biochemical, plate reader, single point; Histone-lysine N-methyltransferase NSD2 (Homo sapiens), O96028; NSD2-SET H3K36me1 DELFIA fluorescence; inhibition, % at 12.5 µM; hit rate 0.07% among 44,000; AID 624260, 2012; in the data active = inhibition above about 54%, passing the limit was not always enough;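 note: inhibitors reduce the monomethyl H3K36 fluorescence signal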
# * hit, by the source's call.
SMILES,NSD2 block
COc1c(OC2OC(CO)C(O)C(O)C2O)cc(O)c2c1OC(c1ccccc1)CC2=O (centres undefined),36
O=C(/C=C/c1ccc(O)cc1)O[C@@H]1CC(O)(C(=O)O)C[C@@H](OC(=O)/C=C/c2ccc(O)cc2)C1O (some centres undefined),63*
NC(=O)COc1ccccc1/C=N/NC(=O)c1ccc(C(=O)NO)cc1,0
CC(CC[C@]1(C)C2CCC=C(CO)[C@]2(C)CC[C@H]1C)CC(=O)O (some centres undefined),-1
COC(CC(c1c(O)cc2cc(C)oc(=O)c2c1O)c1c(O)cc2cc(C)oc(=O)c2c1O)C(=O)O (centres undefined),11
CC(=O)OC(CCCCCCCCCC(C)O)Cc1cc(O)cc(O)c1 (centres undefined),-4
O=c1c(O[C@@H]2O[C@H](CO)[C@H](O)[C@H](O)[C@H]2O)c(-c2ccc(O)cc2)oc2cc(O)cc(O)c12,0
CC(C)(C)OC(=O)N1CCC[C@H]1/C=N/NC(=O)CCCCCCC(=O)NO,0
COc1cc([C@H]2OC[C@H]3[C@@H]2CO[C@@H]3c2ccc(O)c(OC)c2)ccc1O,11
Cc1cc(-c2ccc(N=Nc3cc(S(=O)(=O)O)c4ccccc4c3N)c(C)c2)ccc1N=Nc1cc(S(=O)(=O)O)c2ccccc2c1N,92*
CN(C)c1ccc(/C=N/NC(=O)c2ccc(C(=O)NO)cc2)cc1,5
O=c1c(OC2OCC(O)C(O)C2O)c(-c2ccc(O)c(O)c2)oc2cc(O)cc(O)c12 (centres undefined),60*
CCn1nc(C)c(N=Cc2ccc(N(C)C)c(Br)c2)c1C,1
O=C(NO)c1ccc(C(=O)N/N=C/c2ccc(Br)s2)cc1,17
O=c1c(O[C@@H]2OC[C@H](O)[C@H](O)[C@H]2O)c(-c2ccc(O)cc2)oc2cc(O)cc(O)c12,72*
CN1c2ccccc2Oc2nnc(N3CCN(c4ccccc4)CC3)cc21,1
O=C(/C=C/c1ccc(OCCc2cccs2)cc1)NO,11
CC(=O)CCC1C2C(O)C(C(C)C)C(OC(=O)/C=C/c3ccccc3)CC12C (centres undefined),-11
O=C(CCCCCC(=O)Nc1ccccc1O)N/N=C\c1cc(O)ccc1O,-3
C[C@H]1O[C@@H](O[C@H]2C[C@H]3C(=O)C[C@]4(C)C(=CCC5[C@@]6(C)CC[C@H](O[C@@H]7OC[C@@H](O)[C@H](O)[C@H]7O)[C@@](C)(C=O)C6CC[C@]54C)[C@@H]3CC2(C)C)[C@H](O)[C@@H](O)[C@@H]1O[C@@H]1O[C@H](C(=O)O)[C@@H](O)[C@H](O)[C@H]1O (some centres undefined),0
Cc1ccc(S(=O)(=O)c2nc(-c3ccccc3)oc2NCCN2CCOCC2)cc1,4
C/C=C1\C(O[C@@H]2O[C@H](CO[C@@H]3O[C@H](CO)[C@@H](O)[C@H](O)[C@H]3O)[C@@H](O)[C@H](O)[C@H]2O)OC=C(C(=O)OC)C1CC(=O)OCCc1ccc(O)cc1 (some centres undefined),5
